Measured values taken from PubChem BioAssay (NCATS).
Results filed as inconclusive are left out. The source made the active and inactive calls. The call rests on the fitted dose curve; in most records, active means well fitted inhibition curve with a large enough effect; inconclusive means small, poorly fitted or top-dose-only effect; inactive means flat fitted curve, though single readings scatter.

What was measured:
[1] = qHTS profiling for inhibitors of Plasmodium falciparum proliferation (AID 504749); further: nearly all actives have a fitted effect of over 60% in size;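 on activity, negative = inhibition: 0% = DMSO vehicle and full inhibition = artemisinin control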; conditions: P. falciparum in erythrocytes, SYBR Green DNA, 72 h
Outline: (§1)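 Quantitative HTS: compounds pinned into medium, infected erythrocytes added (0.3% parasitemia, 2.5% hematocrit), 72 h culture at 37 C under 5% CO2. Saponin/Triton lysis with SYBR Green I, overnight RT, then fluorescence read.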

3D7 = test: as above; conditions: P. falciparum in erythrocytes, SYBR Green DNA, 72 h; series mostly up to 28.7 µM
Outline: as §1

7G8 = test: as above; conditions: P. falciparum in erythrocytes, SYBR Green DNA, 72 h; series mostly up to 28.7 µM
Outline: as §1

AA1029 = test: as above; conditions: P. falciparum in erythrocytes, SYBR Green DNA, 72 h; series mostly up to 28.7 µM
Outline: as §1

AS120 = test: as above; conditions: P. falciparum in erythrocytes, SYBR Green DNA, 72 h; series mostly up to 28.7 µM
Outline: as §1

ATS189 = test: as above; conditions: P. falciparum in erythrocytes, SYBR Green DNA, 72 h; series mostly up to 28.7 µM
Outline: as §1

ATS95 = test: as above; conditions: P. falciparum in erythrocytes, SYBR Green DNA, 72 h; series mostly up to 28.7 µM
Outline: as §1

C2A = test: as above; conditions: P. falciparum in erythrocytes, SYBR Green DNA, 72 h; series mostly up to 28.7 µM
Outline: as §1

CP185 = test: as above; conditions: P. falciparum in erythrocytes, SYBR Green DNA, 72 h; series mostly up to 28.7 µM
Outline: as §1

CP191 = test: as above; conditions: P. falciparum in erythrocytes, SYBR Green DNA, 72 h; series mostly up to 28.7 µM
Outline: as §1

[2] = at 28.7 µM (top of the series), parasite line A
[3] = at 28.7 µM (top of the series), parasite line B
Potency means the concentration at half of the fitted maximal effect.

O[C@H]1[C@H]2[C@H](O)CCCN2C[C@H]1O
inactive: activity, negative = inhibition [1, 2] 9.76% | activity, negative = inhibition [1, 3] 2.41% | Potency (3D7) | Potency (7G8) | Potency (AA1029) | Potency (AS120) | Potency (ATS189) | Potency (ATS95) | Potency (C2A) | Potency (CP185) | Potency (CP191)

O=C1CCO1
inactive: activity, negative = inhibition [1, 2] -3.97% | activity, negative = inhibition [1, 3] -7.7% | Potency (3D7) | Potency (7G8) | Potency (AA1029) | Potency (AS120) | Potency (ATS189) | Potency (ATS95) | Potency (C2A) | Potency (CP185) | Potency (CP191)

C#CC(C)(O)CC (centres undefined)
inactive: activity, negative = inhibition [1, 2] 3.88% | activity, negative = inhibition [1, 3] -6.77% | Potency (3D7) | Potency (7G8) | Potency (AA1029) | Potency (AS120) | Potency (ATS189) | Potency (ATS95) | Potency (C2A) | Potency (CP185) | Potency (CP191)

O=CC=O
inactive: activity, negative = inhibition [1, 2] 6.37% | activity, negative = inhibition [1, 3] 0.163% | Potency (3D7) | Potency (7G8) | Potency (AA1029) | Potency (AS120) | Potency (ATS189) | Potency (ATS95) | Potency (C2A) | Potency (CP185) | Potency (CP191)

O=C/C=C/c1ccccc1
inactive: activity, negative = inhibition [1, 2] 8.58% | activity, negative = inhibition [1, 3] -11% | Potency (3D7) | Potency (7G8) | Potency (AA1029) | Potency (AS120) | Potency (ATS189) | Potency (ATS95) | Potency (C2A) | Potency (CP185) | Potency (CP191)

O=C1CC[C@@]2(O)C3Cc4ccc(O)c5c4C2(CCN3CC2CC2)[C@H]1O5 (some centres undefined)
inactive: activity, negative = inhibition [1, 2] 9.65% | activity, negative = inhibition [1, 3] 8.16% | Potency (3D7) | Potency (7G8) | Potency (AA1029) | Potency (AS120) | Potency (ATS189) | Potency (ATS95) | Potency (C2A) | Potency (CP185) | Potency (CP191)

O=P(O)(O)C(Cl)(Cl)P(=O)(O)O
inactive: activity, negative = inhibition [1, 2] 6.37% | activity, negative = inhibition [1, 3] 14% | Potency (3D7) | Potency (7G8) | Potency (AA1029) | Potency (AS120) | Potency (ATS189) | Potency (ATS95) | Potency (C2A) | Potency (CP185) | Potency (CP191)

CNC(C)C(O)c1ccc(O)cc1 (centres undefined)
inactive: activity, negative = inhibition [1, 2] 5.26% | activity, negative = inhibition [1, 3] -1.7% | Potency (3D7) | Potency (7G8) | Potency (AA1029) | Potency (AS120) | Potency (ATS189) | Potency (ATS95) | Potency (C2A) | Potency (CP185) | Potency (CP191)

C=CCN1CCC23c4c5ccc(O)c4O[C@H]2C(=O)CC[C@@]3(O)C1C5 (some centres undefined)
inactive: activity, negative = inhibition [1, 2] 8.48% | activity, negative = inhibition [1, 3] -7.58% | Potency (3D7) | Potency (7G8) | Potency (AA1029) | Potency (AS120) | Potency (ATS189) | Potency (ATS95) | Potency (C2A) | Potency (CP185) | Potency (CP191)

C[N+]1(C)CCCCC1COC(=O)C(O)(c1ccccc1)c1ccccc1 (centres undefined)
inactive: activity, negative = inhibition [1, 2] -21.5% | activity, negative = inhibition [1, 3] -9.17% | Potency (3D7) | Potency (7G8) | Potency (AA1029) | Potency (AS120) | Potency (ATS189) | Potency (ATS95) | Potency (C2A) | Potency (CP185) | Potency (CP191)

C[N+]1(C)C2CCC1CC(OC(=O)c1c[nH]c3ccccc13)C2 (centres undefined)
inactive: activity, negative = inhibition [1, 2] 3.31% | activity, negative = inhibition [1, 3] 10.8% | Potency (3D7) | Potency (7G8) | Potency (AA1029) | Potency (AS120) | Potency (ATS189) | Potency (ATS95) | Potency (C2A) | Potency (CP185) | Potency (CP191)

CC(C)Nc1ccc(Nc2ccccc2)cc1
active: Potency ([1]; parasite line A) 3.16 µM | Potency ([1]; parasite line B) 5.01 µM | Potency (3D7) 6.31 µM | Potency (7G8) 8.91 µM | Potency (AA1029) 7.08 µM | Potency (AS120) 11.2 µM | Potency (ATS189) 5.62 µM | Potency (ATS95) 7.94 µM | Potency (C2A) 8.91 µM | Potency (CP185) 8.91 µM | Potency (CP191) 4.47 µM

CC(C)(O)C1C2OC(=O)C1C1(O)CC3OC34C(=O)OC2C14C (centres undefined)
inactive: activity, negative = inhibition [1, 2] 13.7% | activity, negative = inhibition [1, 3] 0.0355% | Potency (3D7) | Potency (7G8) | Potency (AA1029) | Potency (AS120) | Potency (ATS189) | Potency (ATS95) | Potency (C2A) | Potency (CP185) | Potency (CP191)

ClCC1CO1 (centres undefined)
inactive: activity, negative = inhibition [1, 2] 2.63% | activity, negative = inhibition [1, 3] -1.12% | Potency (3D7) | Potency (7G8) | Potency (AA1029) | Potency (AS120) | Potency (ATS189) | Potency (ATS95) | Potency (C2A) | Potency (CP185) | Potency (CP191)

FC(F)OC(F)(F)C(F)Cl (centres undefined)
inactive: activity, negative = inhibition [1, 2] 10.8% | activity, negative = inhibition [1, 3] 14% | Potency (3D7) | Potency (7G8) | Potency (AA1029) | Potency (AS120) | Potency (ATS189) | Potency (ATS95) | Potency (C2A) | Potency (CP185) | Potency (CP191)

CC(C)CCON=O
inactive: activity, negative = inhibition [1, 2] -1.57% | activity, negative = inhibition [1, 3] -11.8% | Potency (3D7) | Potency (7G8) | Potency (AA1029) | Potency (AS120) | Potency (ATS189) | Potency (ATS95) | Potency (C2A) | Potency (CP185) | Potency (CP191)

ClC(Cl)(Cl)Cl
inactive: activity, negative = inhibition [1, 2] 12.6% | activity, negative = inhibition [1, 3] 5.77% | Potency (3D7) | Potency (7G8) | Potency (AA1029) | Potency (AS120) | Potency (ATS189) | Potency (ATS95) | Potency (C2A) | Potency (CP185) | Potency (CP191)

Oc1cc(Cl)c(Cl)cc1Cl
inactive: activity, negative = inhibition [1, 2] 4.1% | activity, negative = inhibition [1, 3] -8.4% | Potency (3D7) | Potency (AA1029) | Potency (AS120) | Potency (ATS189) | Potency (ATS95) | Potency (C2A) | Potency (CP185) | Potency (CP191)
active: Potency (7G8) 11.2 µM

COC1=CC=C2[C@H]3Cc4ccc(OC)c5c4[C@@]2(CCN3C)[C@H]1O5
inactive: activity, negative = inhibition ([1]; at 12.8 µM (top of the series), parasite line A) -6.15% | activity, negative = inhibition ([1]; at 12.8 µM (top of the series), parasite line B) 12.3% | Potency (3D7) | Potency (7G8) | Potency (AA1029) | Potency (AS120) | Potency (ATS189) | Potency (ATS95) | Potency (C2A) | Potency (CP185) | Potency (CP191)

CNC(=O)Oc1ccccc1C(=O)Nc1ccccc1
active: Potency ([1]; parasite line B) 11.2 µM | Potency (7G8) 10 µM
inactive: Potency (3D7) | Potency (C2A) | Potency (CP185)
